# Hit rate of the full screen: of about 53,000 sequences, about 3,700 (7%) were called active. Only a selection was taken, and actives are over-represented in it overall. Unmarked numbers belong to inactive results.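 Rule for the calls: active = gene knockdowns whose robust z-score for IL-1 alpha signal is at least 2 or at most -2, so actives lie on both sides; inactive = the rest.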
# Assay: Components of the Cytosolic LPS Sensing Pathway: Gene Identification via Genome-wide siRNA Screen;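 note: robust z of the log signal after scaling to non-targeting control siRNA wells of the plate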
# Details: RAW264.7 macrophages, IL-1a HTRF, actives lie on both sides, screened at 100 nM (by protocol), cells primed 5 h with Pam3CSK4 first
# Summary of the method: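 Mouse macrophage line RAW264.7 is transfected with siRNA (100 nM final), grown 48h, primed with TLR ligand Pam3CSK4 5 h and given intracellular LipidA 24 h. IL-1a in supernatant is read by HTRF and viability by luminescence.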
row,Sequence,z-score
1,GCAACGUGGUCAUCAAUCUTT against Ndufa9,-0.743
2,GGAGUGAUCAUCUAUAAUUTT against Rnf133,2.12 (active)
3,GCCUGGUCUCACUAUGUAGTT against Hpvc2,0.129
4,GGUUCAAAUGUUGCAUAGUTT against Klrc2,0.597
5,GGUUGACUGAAUGAUGGAATT against Tcl1b3,-0.724
6,GCCUCUACUGGUUAUUUAATT against Slc22a15,2.09 (active)
7,CCGAUCUGAUAUAGUAGAATT against Stk31,2.18 (active)
8,GGUUUUGUACUUUCAUAGATT against Fam111a,0.523
9,GCCUGUUCCGCCAUUCAUGTT against Flii,-0.2
10,GCUUCUAAAUUUGGUUCUGTT against 9830163H01Rik,-0.389
11,GGAAAUAUUGUCAUCAUGGTT against Olfr1302,-0.483
12,CCACCUUAACUGUUGCUUUTT against Mmp2,0.691
13,GGAGAACUCCAGGUUGGCATT against Eaf1,-2.03 (active)
14,GGUUGCAUCACAGCGUAUATT against Phlpp1,0.759
15,GGAAUUCUGACGUGAAGAATT against Olfr13,-0.987
16,GCAGAUGUACUCUAAGGGUTT against Adam23,1.17
17,CCAUAUUGAAACCUCAUUUTT against Fam126a,-2.33 (active)
18,GCUUAAUUUCAUUUCAAGGTT against B3gnt5,0.496
19,GCUAUUCUGAUGCGUGGAGTT against Coq2,-1.24
20,GGGUACCUCGUGGUACAUUTT against Rapgef3,0.352
21,GGGAUUCUCCAAAAGGAAGTT against Arhgap6,0.856
22,CCCUCACUAUAACACUAUUTT against Six5,-0.418

row,Sequence,z-score
1,GGUGCUGGAGAAGAACAUGTT against Map2k3,1.51
2,GCCACACGACAUGUGAUUCTT against C2cd4c,-0.0403
3,GGUACUACACCUUUGAUGATT against Fibp,-0.497
4,GCCCAAUAAAAUUGAAGGGTT against Pmis2,-0.163
5,GGAUUAGGUCAUUAUUAGGTT against Kcne3,-0.202
6,CCUCAUGCAGUUAAAUAUGTT against Kera,-1.56
7,CCUACUUUGGACUCUUUCATT against Tnfsf12,-2.25 (active)
8,CCUAGGUGUCGUACACAAATT against Galns,2.45 (active)
9,GCUGAACAAUUUUCAACAATT against Sclt1,-0.958
10,GCAUAUGCGAACAGUAAAATT against Rab28,-0.182
11,CCGGGAAACCAACAAAUCATT against Rbmxl1,2.19 (active)
12,CCAAUGGUCAGGAGUGUAGTT against Prpsap2,-0.766
13,GGACAAAAGGCAAUCUACATT against Mettl18,2.8 (active)
14,GGUCAUCGGGUAAUUAAUCTT against Rad52,-0.618
15,AGUCUUCACGUUUCAUUUATT against Olfr1195,0.32
16,CCAAACUUAAGCCUAUUCUTT against Mme,1.32
17,GGACUUCUUAAUGUUUUACTT against Phf11a,0.398
18,CGAUCGAUAAAUGUAAUGATT against Heatr5a,-0.0662
19,GGCUAUGAUGAUUAUAAUGTT against Hnrnph1,0.724
20,GCUGCGUAGAACCAUAUGCTT against Cst9,-0.802
21,GGCUACAGCAAGAAGACUUTT against Ctsw,3.08 (active)
22,GGUAGCUGUGAUAAAGCAUTT against Pcbd1,-1.81

row,Sequence,z-score
1,GGUGUAUCUGUUCUGUUAATT against Impg1,-0.559
2,GGAAGGUCUUCGAGAUUUUTT against Gpr75,4.56 (active)
3,GGGUCUUUGUACAGAUUGCTT against Olfr275,0.0844
4,GGUUCUUGUUUUUACCCGCTT against Fam187b,1.19
5,CAUCCCAGAGUGUUGUCUUTT against Olfr1325,1.97
6,CCGUGUCUUAGGUGAUCACTT against H2-DMb1,0.391
7,GCCUGAUUGACUUAGAGUCTT against Eps8,0.821
8,GGCCAACUCUAUUUUGAAGTT against Lrp2bp,0.362
9,CCAUAGUAGCUACCUUGAUTT against Fam107a,0.537
10,GGAUCAUUUACAUUCAUACTT against Alg12,-2.6 (active)
11,CCGUGUGGUCUGAUAAAAGTT against Fbxl8,-0.714
12,GGCUGGUUGGAAGGAAAAUTT against Ints6l,2.1 (active)
13,GGAGUUGCCCUCAUCUUCATT against Casp6,-1.59
14,GGACUCUUCAGCUUCCAGUTT against Uts2,-0.0543
15,CCUCACUGGUACAAUCCCATT against Tsg101,-0.906
16,CCCUAUGCAAUAUCAAAAUTT against Hnrnpa1,1.22
17,GCCAAAGUAGCAUUAGUGATT against Dip2b,-1.39
18,GGUGCUUAUACUUCUUUGUTT against Sgcz,-2.42 (active)
19,CCUGUCUGUUUGAGGACGUTT against Adora2a,-0.701
20,GGUUGAAACGAGUUUUGAATT against Zbtb5,0.00556
21,CCUGUACAGUUGGAAACAUTT against Snrpd1,-2.02 (active)
22,GCAGUUGGGUUGGUAACUATT against Ash1l,0.101

row,Sequence,z-score
1,GGUACGAAGGAAAAUUUACTT against 2810407A14Rik,2.72 (active)
2,GGAUAUGUCAGCAUAUGUGTT against Yeats4,-0.583
3,GGGCUGAUAAUGUUAGCUCTT against Olfr161,0.48
4,GGCAUUGACAUCAUGUACUTT against Agxt,1.1
5,GCAUCUCAAGACGAUGGAUTT against Akap8l,2.3 (active)
6,GCAUCUGGGACAUUUAGAGTT against Cd200r3,-1.08
7,CCAUCUACAAGUGUCCUUATT against Zfp276,-0.632
8,CCAAGUGGGAUUUGCCAACTT against Ifi47,-1.68
9,GAGAAAGAUAAUUACCUGGTT against Tnfrsf22,0.552
10,GCCUUGGACUGCUUUGGAUTT against Dync1li1,-0.379
11,GGUGGAGAUCCGAAAGCAUTT against Ltk,0.597
12,GGAUGUGAUCCUACUGACATT against Tmem208,0.793
13,GCGAACAGUUGAAUAGAUUTT against Slc25a46,-0.108
14,CCUCAUCAUAUUCUCCUGATT against Olfr869,-0.848
15,CGUUUGCUCUAAAGCCAGGTT against Smagp,0.886
16,GGGUUUCACAGGCAAACAGTT against Suclg1,-0.904
17,GGGUUGAUUGACGAAGCCATT against Fga,-1.75
18,GCACUGGAAAUUGUAUAAATT against Hyal6,2.19 (active)
19,GCCUUGCCCUGACUAUGUUTT against Paqr3,0.0997
20,GUGAAGAAAGUCAUCAAGATT against Olfr1506,-0.182
21,GGCCUUCGUCAUCUUCAAGTT against Snrpa,1.05
22,CCUAUGGCCAUGAUCCUUATT against Olfr575,1.29

row,Sequence,z-score
1,GCACCAAUUCCCUAACUGGTT against Fam102a,0.244
2,GGUGUCAUUCAACUUGCAUTT against Rnase10,-2.55 (active)
3,GGCUCGACUUGGAGAAAAGTT against Atg13,0.0439
4,GGCAUAUAUACAUGCCUGCTT against Vmn1r215,0.833
5,UUCAUGUAGGUCUACUAUUTT against Olfr203,-0.104
6,GGUUUUAAUUUCAACUGUCTT against Tpp1,-0.468
7,GUCAGAUCUCAGAAUCAUGTT against Ercc6l2,-2.27 (active)
8,GGUCUACGGCACCUUCUAUTT against Bsnd,-0.438
9,GCAGGCUAUGUUCUGGAAUTT against Zfp212,2.34 (active)
10,GGCUCUGAUGUUUCUAAAATT against Hdac10,1.29
11,GGAAGUUUGCUCCAGCCUUTT against Tmem33,-0.202
12,GGACCAAAGAUGCAUCAGUTT against Zfyve16,-0.788
13,GGGCCAAUGAUGGACUUCCTT against Syp,0.33
14,CCUGAAGGGUCUGGCAAAATT against Zfp804a,0.66
15,GGAGUGUUGGAUGCUACCATT against Ache,-1.12
16,GGUAACAAAUGCUGUUUUATT against Cul1,0.459
17,CCUUGUUCCCGAAAUACCGTT against Krr1,-0.471
18,CCUGUGAAGUAUAACAUCGTT against Fam234b,-0.722
19,GCGGAACUUUCAUUGCUGGTT against Rabggta,1.85
20,GGAUACUCCUCUGAGUAGUTT against Mtmr11,-0.469

# — PubChem BioAssay AID1508600 (Functional Genomics Laboratory (NCATS/FGL), 2020)
